Structures are written as SMILES. The campaign covered roughly 350,000 compounds. About 31,000 (8.9%) were called active. About 15% were inconclusive and are not listed. Shown is part of a subset that was picked to be rich in actives. Values without a mark were called inactive. Calls come from the whole dose curve; as a rule, active = well fitted inhibition curve with a large enough effect; inconclusive = small, poorly fitted or top-dose-only effect; inactive = no such curve, though single readings can be large or run the other way.

The values that follow come from PubChem BioAssay AID504332 (National Center for Advancing Translational Sciences (NCATS), 2011).
% is set by controls: 0 for no effect and ±100 for the full control effect; potency is the fitted concentration of half-maximal effect.

The target in the assay is Histone-lysine N-methyltransferase EHMT2 (Homo sapiens) (UniProt Q96KQ7). In words: qHTS Assay for Inhibitors of Histone Lysine Methyltransferase G9a. Note: nearly all actives have a fitted effect of over 75% in size. To be noted: G9a H3K9 monomethylation, AlphaScreen, 2 h; series mostly up to 59 µM; activity, negative = inhibition: at the top concentration. In short, it runs like this: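 Compounds were preincubated with 20 nM G9a for 15 min, after which biotinylated H3K9 peptide (500 nM) and SAM (20 uM) started a 2 h room-temperature reaction. Monomethylated product was quantified by antibody-based AlphaScreen chemiluminescence.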
Histone-lysine N-methyltransferase EHMT2 (Homo sapiens), sequence (Q96KQ7 913-1193 limits assumed): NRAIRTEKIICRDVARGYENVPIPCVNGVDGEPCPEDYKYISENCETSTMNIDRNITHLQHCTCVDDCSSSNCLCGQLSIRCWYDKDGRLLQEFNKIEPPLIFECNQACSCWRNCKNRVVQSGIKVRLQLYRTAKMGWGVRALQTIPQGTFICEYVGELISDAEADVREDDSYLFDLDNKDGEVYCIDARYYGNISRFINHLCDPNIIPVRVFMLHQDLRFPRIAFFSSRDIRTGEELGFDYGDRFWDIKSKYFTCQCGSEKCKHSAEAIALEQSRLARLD
A general note: Quantitative high-throughput screening tests each substance at several concentrations.
With `Cc1ccc(C2=N/C(=C\c3ccc(OS(=O)(=O)c4ccc(C)cc4)cc3)C(=O)O2)cc1`, the “activity, negative = inhibition” value is 19.5%.
`Oc1ccccc1CN1CCN(C(c2ccccc2)c2ccccc2)CC1`: the Potency was 28.2 µM (active).
In the case of `O=C(Nc1ccc2nc(SCCOc3ccccc3Cl)sc2c1)c1ccco1`, the “activity, negative = inhibition” value was -31.5%.
Same read-out and setting: in the case of `CCCC(=O)Nc1cc2nn(-c3ccccc3)nc2cc1C` it was 6.98%.
Take `COc1ccc(NC(=O)C2CCCN(S(=O)(=O)c3cccc4nonc34)C2)cc1Cl` (stereo not given): the “activity, negative = inhibition” value is -1.34%.
On the same count and under the same terms, in the case of `CC(C)C(=O)Nc1c(O)c2ccccc2[nH]c1=O` it was -23% [at 102 µM].
Turning to `C[N+](C)(C)CCNC(=O)c1c(O)c2c([nH]c1=O)CCCC2`, the Potency was 10 µM (active).
On to `Cc1cccc(N2Cc3ccccc3C2=NC(=O)c2ccc(Cl)nc2)c1`, for which the Potency was 11.2 µM (active).
In the case of `CCC(=O)N1c2ccc(S(=O)(=O)NCc3ccco3)cc2CC1C` (stereo not given), the “activity, negative = inhibition” value is -12.6%.
Same read-out and setting: for `Cc1cccc(CSc2nnc(C)c(=O)n2N)c1` the value was -12% [at 102 µM]; for `Cc1c(C(=O)N(C)C)sc2c1c(=O)n(-c1ccc(F)cc1)c(=O)n2CC(=O)N(C)c1ccccc1`, 1.6%.
For `Cc1ccc(OCCn2c(CNc3ccccc3C)nc3ccccc32)cc1`, the “activity, negative = inhibition” value was 5.61%.
As to `Cc1ccc(C)c(NC(=S)NNC(=S)Nc2ccc(C(C)C)cc2)c1`, the Potency was 31.6 µM (active).
In the case of `Cc1nc2sc(C(c3ccco3)N3CCOCC3)c(O)n2n1` (stereo not given), the Potency is 11.2 µM (active).
As for `Cc1ccc2[nH]c(=O)c(-c3nc4c(C)cccn4c3NCc3ccco3)cc2c1`, the “activity, negative = inhibition” value is 23.2%.
For `CCOC(=O)CSc1nc2sc3c(c2c(=O)[nH]1)CC(C)(C)OC3`, the “activity, negative = inhibition” value is -73.9% [at 102 µM].
Same read-out and setting: for `O=c1c2ccccc2nc2n1C(CSCc1cccc(C(F)(F)F)c1)CS2` (stereo not given) the value was -8.59% [at 102 µM].
Regarding `Nc1ccc2nc3c(=O)[nH]c(=S)[nH]c3nc2c1`, the Potency was 10 µM (active).
As for `O=C(NCc1ccncc1)c1cccc(NS(=O)(=O)c2ccc(F)c(F)c2)c1`, the “activity, negative = inhibition” value is -0.45%.
On the same count and under the same terms, for `CC(C)CCN(C(=O)Nc1ccc(Cl)c(Cl)c1)C(C)c1cccs1` (stereo not given) the value was 24.7%.
On the same count and under the same terms, in the case of `O=C(Nc1ccc2c(c1)OCO2)c1ccc(N2C(=O)c3ccccc3C2=O)cc1` it was 7.92% [at 102 µM]; in that of `COc1ccc([C@H]2CC(=O)C=C(c3ccc(C)cc3)C2)cc1`, -2.52% [at 0.501 µM].
On the same count and under the same terms, in the case of `O=C(CCSCc1cccc(F)c1)NCc1ccccc1` it was -6.15%.
For `COc1ccc(Br)cc1C1CC(=O)Nc2c1c(C)nn2-c1nc(C)cc(C)n1` (stereo not given), the “activity, negative = inhibition” value is -45.2%.
Still for that read-out and setting: in the case of `O=C(O)CC1S/C(=N\N=C/c2ccccc2O)N(c2ccc(O)cc2)C1=O` (stereo not given) it was 31.1%; in that of `COc1cc(OC)nc(NC(=O)CCl)n1`, -4.48%.
Same read-out and setting: for `O=C(CCCCCn1c(=O)[nH]c2ccccc2c1=O)NCCc1c[nH]c2ccccc12` the value was -11.9% [at 0.0925 µM]; for `CC(=O)Nc1ccc(NC(=O)c2cc3sccc3n2Cc2ccc(F)cc2)cc1`, -9.34%.
On to `CCCn1nnc2sc3c(c2c1=O)CCC(C)C3` (stereo not given), for which the “activity, negative = inhibition” value was 109% [at 102 µM].
The same measure, in the same setting: for `Cc1ccc(S(=O)(=O)N2CCN(C(=O)CCC(=O)NC3CCCc4ccccc43)CC2)cc1` (stereo not given) the value was -0.0182% [at 102 µM].
The same measure, in the same setting: for `O=C(CSc1nnnn1C1CCCC1)N1CCCCC1` the value was -8.4% [at 102 µM].
As to `COc1ccccc1CN1CCN(C(c2ccccc2)c2ccccc2)CC1`, the Potency was 10 µM (active).
As to `COc1cc(Nc2nc(-c3ccc(OC)c(OC)c3)nc3ccccc23)cc(OC)c1`, the “activity, negative = inhibition” value is -2.06%.
Still for that read-out and setting: in the case of `O=C(c1ccc(F)cc1)N1CCCC(C(=O)N2CCCCC2)C1` (stereo not given) it was 67.9% [at 102 µM]; in that of `CCN1C(=O)c2ccccc2S(=O)c2ccc(C(=O)NCc3ccc(F)cc3)cc21` (stereo not given), 5.23%.
Still for that read-out and setting: for `Cc1ccc(S(=O)(=O)N(Cc2nc(-c3ccc(Cl)cc3)no2)C2CCCCC2)cc1` the value was 19%; for `Cc1cc(C)c(NC(=O)c2cc3sc(Cl)cc3n2C)c(C)c1`, 5.54%; for `CCOc1ccc(S(=O)(=O)NCCSc2ccccc2)cc1`, 52.1% [at 102 µM].
Still for that read-out and setting: for `O=C(CN1CCc2ccccc2C1)Nc1cccc(S(=O)(=O)N2CCOCC2)c1` the value was 15.7% [at 12.7 µM].
Regarding `CCOc1ccc(Cn2c(SCCCCC#N)nc3c2c(=O)n(C)c(=O)n3C)cc1OCC`, the Potency is 35.5 µM (active).
For `O=[N+]([O-])c1ccc(N/N=C2/CCCCC2c2ccccn2)c([N+](=O)[O-])c1` (stereo not given), the Potency was 10 µM (active).
On to `NS(=O)(=O)c1ccc(CNC(=O)c2cccc(S(=O)(=O)N3CCc4ccccc43)c2)cc1`, for which the “activity, negative = inhibition” value is 15.2% [at 2.33 µM].
For `CC(C)C(=O)N1CCN(CCN=CC2=C(O)CC(c3ccco3)CC2=O)CC1` (stereo not given), the Potency is 50.1 µM (active).
`O=C(OCc1ccc([N+](=O)[O-])cc1)c1ccccn1`: the “activity, negative = inhibition” value is -29.9% [at 102 µM].
The same measure, in the same setting: in the case of `Cc1ccc(S(=O)(=O)N2CCN(CC(=O)N/N=C/c3ccc(Br)s3)CC2)cc1` it was 1.4% [at 102 µM]; in that of `O=C(NC1CCCCCC1)c1cccnc1Sc1ccc(Cl)cc1`, 7.32%; in that of `Cc1ccccc1N1CCN(C2CCCN(C(=O)c3cn4c(C)cccc4n3)C2)CC1` (stereo not given), 9.34% [at 0.501 µM].
As to `CCOc1ccccc1NS(=O)(=O)c1cc2c3c(c1)C(C)C(=O)N3CCC2` (stereo not given), the “activity, negative = inhibition” value is 5.21% [at 102 µM].
For the compound `CN(C)CCn1c(=S)[nH]c2ccc(Cl)cc2c1=O`, the Potency was 50.1 µM (active).
For the compound `COc1cccc(C2/C(=C(/O)c3ccc(F)cc3)C(=O)C(=O)N2CCN(C)C)c1` (stereo not given), the “activity, negative = inhibition” value was -0.491%.
Still for that read-out and setting: for `CC(=O)Nc1ccc(Nc2cc(C)nc(Nc3ccc(NC(C)=O)cc3)n2)cc1` the value was -6.09% [at 2.33 µM]; for `CC(C)CCNC(=O)CSc1nc2ccccc2nc1Cc1ccc(Cl)cc1`, 14.1%; for `O=C(CCCn1c(=O)c2cccn2c2cccnc21)NCc1ccc(F)cc1`, 5.33%.
As to `COC(=O)[C@H](Cc1ccccc1)NC(=O)N1CC(C)OC(C)C1` (stereo not given in full), the “activity, negative = inhibition” value was 10.9% [at 102 µM].
The same measure, in the same setting: for `COC(=O)c1sccc1S(=O)(=O)N(CC(=O)Nc1ccc(C)c(F)c1)c1ccc(C)c(C)c1` the value was 17%.
In the case of `CN1CCN(c2nc3c(c(=O)[nH]c(=O)n3C)n2Cc2cccc3ccccc23)CC1`, the Potency was 25.1 µM (active).
Turning to `CC(CN1CCOCC1)c1ccccc1` (stereo not given), the “activity, negative = inhibition” value was -32%.
Same read-out and setting: in the case of `CC(C)(C)C(=O)NCCCNc1ccc([N+](=O)[O-])cc1` it was -3.86%.
Consider `CC(C)(C)OC(=O)NCCCCCC(=O)N/N=C/c1coc2ccccc2c1=O`, for which the “activity, negative = inhibition” value was -6.59% [at 102 µM].
As for `Cc1cc2nc(-c3ccc(NC(=O)c4cc5ccccc5o4)cc3)oc2cc1C`, the “activity, negative = inhibition” value is -32.2%.
The same measure, in the same setting: for `O=C(Nc1ccc(S(=O)(=O)NCC2CCCO2)cc1)c1ccc(F)cc1` (stereo not given) the value was -3.3% [at 102 µM]; for `O=C(COC(=O)c1c(Cl)cccc1Cl)Nc1cccc(S(=O)(=O)NC2=NCCCCC2)c1`, -0.124% [at 12.7 µM].
The same measure, in the same setting: for `c1nc(COc2nsnc2N2CCOCC2)cs1` the value was 15.5% [at 2.33 µM].
As for `CCOC(=O)c1ccc(N2C(=O)c3n[nH]c(C)c3C2c2ccc(O)c(OC)c2)cc1` (stereo not given), the “activity, negative = inhibition” value was -17.4%.
For `CC(=O)N1CCN(c2ccc(NCc3ccc(C(C)C)cc3)cc2)CC1`, the Potency is 14.1 µM (active).
